# Test results from the supplement of paper PMC8728848.
# This is one part of a sample in which the strongest signals are shown more often than they occur.
# B1: DC-ASGPR L+GEE (Homo sapiens) (protein)
# chain: MTRTYENFQYLENKVKVQGFKNGPLPLQSLLQRLRSGPCHLLLSLGLGLLLLVIICVVGFQNSKFQRDLVTLRTDFSNFTSNTVAEIQALTSQGSSLEETIASLKAEVEGFKQERQAGVSELQEHTTQKAHLGHCPHCPSVCVPVHSEMLLRVQQLVQDLKKLTCQVATLNNNGEEASTEGTCCPVNWVEHQDSCYWFSHSGMSWAEAEKYCQLKNAHLVVINSREEQNFVQKYLGSAYTWMGLSDPEGAWKWVDGTDYATGFQNWKPGQPDDWQGHGLGGGEDCAHFHPDGRWNDDVCQRPYHWVCEAGLGQTSQESH
# Experiments:
# Test in all cases: glycan array binding signal (z-score within array); higher = stronger binding
# Conditions in all cases: glycan notation: IUPAC condensed, linker removed
# [1] = target: GalNAc(b1-3)Gal(a1-4)Gal(b1-4)GlcNAc
# In short: (§1)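 Columns mapping to the same glycan were averaged after glycan names were converted to IUPAC-condensed notation. The data come from 3228 arrays in the Consortium for Functional Glycomics database, limited to those with an available protein sequence. Binding is reported as a within-array Z-score averaged across arrays of one protein sequence and across linkers.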
# [2] = target: GalNAc(b1-3)Gal(a1-4)Gal(b1-4)GlcNAc(b1-3)Gal(b1-4)Glc
# In short: as §1
# GalNAc6S(b1-4)GlcNAc = target: GalNAc6S(b1-4)GlcNAc
# In short: as §1
# [3] = target: GlcNAc(a1-4)Gal(b1-4)GlcNAc
# In short: as §1
# [4] = target: GlcNAc(b1-2)[GlcNAc(b1-4)]Man(a1-3)[GlcNAc(b1-4)][GlcNAc(b1-2)Man(a1-6)]Man(b1-4)GlcNAc(b1-4)GlcNAc
# In short: as §1
# [5] = target: GlcNAc(b1-3)Gal(b1-4)GlcNAc(b1-3)Gal(b1-4)GlcNAc(b1-2)[GlcNAc(b1-3)Gal(b1-4)GlcNAc(b1-3)Gal(b1-4)GlcNAc(b1-6)]Man(a1-6)[GlcNAc(b1-3)Gal(b1-4)GlcNAc(b1-3)Gal(b1-4)GlcNAc(b1-2)Man(a1-3)]Man(b1-4)GlcNAc(b1-4)[Fuc(a1-6)]GlcNAc
# In short: as §1
# [6] = target: GlcNAc(b1-3)Gal(b1-4)GlcNAc(b1-3)Gal(b1-4)GlcNAc(b1-3)Gal(b1-4)GlcNAc(b1-2)Man(a1-3)[GlcNAc(b1-3)Gal(b1-4)GlcNAc(b1-3)Gal(b1-4)GlcNAc(b1-3)Gal(b1-4)GlcNAc(b1-2)Man(a1-6)]Man(b1-4)GlcNAc(b1-4)[Fuc(a1-6)]GlcNAc
# In short: as §1
# [7] = target: GlcNAc(b1-3)Gal(b1-4)GlcNAc(b1-3)Gal(b1-4)GlcNAc(b1-3)Gal(b1-4)GlcNAc(b1-3)Gal(b1-4)GlcNAc(b1-2)Man(a1-3)[GlcNAc(b1-3)Gal(b1-4)GlcNAc(b1-3)Gal(b1-4)GlcNAc(b1-3)Gal(b1-4)GlcNAc(b1-3)Gal(b1-4)GlcNAc(b1-2)Man(a1-6)]Man(b1-4)GlcNAc(b1-4)[Fuc(a1-6)]GlcNAc
# In short: as §1
# [8] = target: GlcNAc(b1-3)Gal(b1-4)GlcNAc(b1-6)[Gal(b1-3)]GalNAc
# In short: as §1
# GlcNAc(b1-3)GalNAc = target: GlcNAc(b1-3)GalNAc
# In short: as §1
# GlcNAc(b1-6)GalNAc = target: GlcNAc(b1-6)GalNAc
# In short: as §1
# Kdn(a2-3)Gal(b1-4)GlcNAc = target: Kdn(a2-3)Gal(b1-4)GlcNAc
# In short: as §1
# [9] = target: Man(a1-2)Man(a1-3)[Man(a1-2)Man(a1-6)]Man
# In short: as §1
# [10] = target: Neu5Ac(a2-3)Gal(b1-3)GalNAc(b1-4)[Neu5Ac(a2-8)Neu5Ac(a2-3)]Gal(b1-4)Glc
# In short: as §1
# [11] = target: Neu5Ac(a2-3)Gal(b1-3)GlcNAc(b1-6)GalNAc
# In short: as §1
# [12] = target: Neu5Ac(a2-3)Gal(b1-4)GlcNAc(b1-3)Gal(b1-4)GlcNAc(b1-2)Man(a1-3)[Neu5Ac(a2-3)Gal(b1-4)GlcNAc(b1-3)Gal(b1-4)GlcNAc(b1-2)Man(a1-6)]Man(b1-4)GlcNAc(b1-4)GlcNAc
# In short: as §1
# [13] = target: Neu5Ac(a2-3)Gal(b1-4)GlcNAc(b1-3)Gal(b1-4)GlcNAc(b1-6)[Gal(b1-3)]GalNAc
# In short: as §1
# [14] = target: Neu5Ac(a2-3)Gal(b1-4)GlcNAc(b1-6)GalNAc
# In short: as §1
# [15] = target: Neu5Ac(a2-3)Gal(b1-4)GlcNAc(b1-6)[Gal(b1-3)]GalNAc
# In short: as §1
# [16] = target: Neu5Ac(a2-3)Gal(b1-4)[Fuc(a1-3)]GlcNAc6S
# In short: as §1
# Neu5Ac(a2-3)GalNAc = target: Neu5Ac(a2-3)GalNAc
# In short: as §1
# [17] = target: Neu5Ac(a2-6)Gal(b1-4)GlcNAc(b1-2)Man
# In short: as §1
# [18] = target: Neu5Ac(a2-6)Gal(b1-4)GlcNAc(b1-2)Man(a1-3)[GlcNAc(b1-2)Man(a1-6)]Man(b1-4)GlcNAc(b1-4)GlcNAc
# In short: as §1
# [19] = target: Neu5Ac(a2-6)Gal(b1-4)GlcNAc(b1-2)Man(a1-6)[GlcNAc(b1-2)Man(a1-3)]Man(b1-4)GlcNAc(b1-4)GlcNAc
# In short: as §1
# [20] = target: Neu5Ac(a2-8)Neu5Ac(a2-3)[Gal(b1-3)GalNAc(b1-4)]Gal(b1-4)Glc
# In short: as §1
# [21] = target: Neu5Gc(a2-3)Gal(b1-3)GlcNAc
# In short: as §1
# [22] = target: Neu5Gc(a2-8)Neu5Gc(a2-3)Gal(b1-4)GlcNAc
# In short: as §1
# [23] = target: Neu5Gc(a2-8)Neu5Gc(a2-6)Gal(b1-4)GlcNAc
# In short: as §1
binder,measurement,setting,value
B1,glycan array binding signal (z-score),[1],4.33
same,glycan array binding signal (z-score),[2],4.06
same,glycan array binding signal (z-score),GalNAc6S(b1-4)GlcNAc,1.11
same,glycan array binding signal (z-score),[3],-0.367
same,glycan array binding signal (z-score),[4],-0.37
same,glycan array binding signal (z-score),[5],0.194
same,glycan array binding signal (z-score),[6],-0.283
same,glycan array binding signal (z-score),[7],0.512
same,glycan array binding signal (z-score),[8],-0.411
same,glycan array binding signal (z-score),GlcNAc(b1-3)GalNAc,-0.439
same,glycan array binding signal (z-score),GlcNAc(b1-6)GalNAc,3.71
same,glycan array binding signal (z-score),Kdn(a2-3)Gal(b1-4)GlcNAc,-0.074
same,glycan array binding signal (z-score),[9],-0.348
same,glycan array binding signal (z-score),[10],-0.319
same,glycan array binding signal (z-score),[11],6.64
same,glycan array binding signal (z-score),[12],-0.164
same,glycan array binding signal (z-score),[13],-0.553
same,glycan array binding signal (z-score),[14],3
same,glycan array binding signal (z-score),[15],-0.019
same,glycan array binding signal (z-score),[16],-0.418
same,glycan array binding signal (z-score),Neu5Ac(a2-3)GalNAc,-0.223
same,glycan array binding signal (z-score),[17],0.432
same,glycan array binding signal (z-score),[18],-0.362
same,glycan array binding signal (z-score),[19],-0.328
same,glycan array binding signal (z-score),[20],0.544
same,glycan array binding signal (z-score),[21],-0.017
same,glycan array binding signal (z-score),[22],-0.146
same,glycan array binding signal (z-score),[23],-0.204
